Assay outcomes deposited in PubChem BioAssay by The Scripps Research Institute Molecular Screening Center.
Rows were chosen to be rich in hits. Some 3.5% of all compounds tested hit in one or more screens of this group.
GPR151 activ = activates the human receptor GPR151 | activation, % at 11.2 µM | hit rate 1% among 650,000 | AID 1508602 | PathHunter beta-arrestin GPR151 cells, luminescence | Q8TDV0; in the data active = activation above about 4.9%;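 note: 0% = median of compound wells and 100% = cells with positive control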
Target sequence (Q8TDV0 whole entry, looked up): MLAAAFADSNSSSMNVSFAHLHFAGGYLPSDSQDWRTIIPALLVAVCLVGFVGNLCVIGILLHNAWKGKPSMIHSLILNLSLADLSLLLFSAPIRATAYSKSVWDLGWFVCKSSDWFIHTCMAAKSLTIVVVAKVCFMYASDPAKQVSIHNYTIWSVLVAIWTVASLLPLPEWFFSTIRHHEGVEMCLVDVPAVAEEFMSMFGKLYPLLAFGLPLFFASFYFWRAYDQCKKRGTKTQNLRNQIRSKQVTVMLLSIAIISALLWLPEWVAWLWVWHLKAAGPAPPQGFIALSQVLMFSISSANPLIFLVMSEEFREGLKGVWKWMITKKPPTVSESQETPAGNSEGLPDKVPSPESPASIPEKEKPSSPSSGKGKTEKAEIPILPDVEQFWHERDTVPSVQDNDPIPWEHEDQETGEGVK
FBW7 act = activators of human E3 ligase FBW7 | Q969H0 | AlphaScreen FBW7–phospho-cyclin E peptide binding, activator screen | normalized activity (activation), % at 26.1 µM | hit rate 0.13% among 650,000; in the data active = normalized activity above about 1.9%;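 note: purified mutant Fbw7 with reduced substrate affinity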
MITF inh = inhibitors of human MITF; O75030; inhibition, % at 2.6 µM; AlphaScreen MITF homodimerization, bead proximity signal; hit rate 0.91% among 650,000; AID 1259374; in the data active = inhibition above about 50%;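 note: 0% = vehicle wells with protein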
TEAD-YAP inh = TEAD-YAP interaction inhibition. HEK-TIYL cells, TEAD-Gal4/YAP UAS-luciferase luminescence. inhibition, % at 9.12 µM. hit rate 1.4% among 640,000; in the data active = inhibition above about 32%;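 note: 0% = median of test compound wells and 100% = reference inhibitor wells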
Active calls of the source: *.

SMILES	GPR151 activ	FBW7 act	MITF inh	TEAD-YAP inh
COc1ccc(-c2nnc3c4cnn(C)c4ncn23)cc1OC	0	0	4	-9
CC1Cc2ccccc2N1S(=O)(=O)c1ccc2c(c1)oc(=O)n2C (stereo unspecified)	1	0	-3	49*
O=C1CC(c2cccc([N+](=O)[O-])c2)c2c(ccc3ccccc23)N1 (stereo unspecified)	1	0	-5	61*
CC1CCCN(C(=O)C2CCN(Cc3ccccn3)CC2)C1 (stereo unspecified)	3	0	18	4
CCOC(=O)C1(NC(=S)N2CCOCC2)Sc2cc(C)ccc2NC1=O (stereo unspecified)	1	0	-2	52*
O=C(COc1cccc(-c2nc(Nc3ccc4[nH]ncc4c3)c3ccccc3n2)c1)Nc1cccnc1	0	0	13	37*
Cc1cc(C)n(-c2cc(N/N=C/c3ccc(O)cc3O)ncn2)n1	2	0	18	85*
c1ccc(Oc2ccc(Nc3nccn4c(-c5ccoc5)cnc34)cc2)cc1	2	0	-4	-4
O=C(O)c1ccc(CN2CCN(c3ccc([N+](=O)[O-])cc3)CC2)cc1	0	0	-7	14
COC1(C)N(c2ccc(C)cc2)CC(=Nc2ccc(C)cc2)N1c1ccc(C)cc1 (stereo unspecified)	1	0	9	38*
Cc1ccccc1-n1c(SCc2cc(=O)n3cc(Cl)ccc3n2)nc2c(sc(=S)n2-c2ccccc2C)c1=O	-2	0	4	-6
CCCCC/C(=N\NC(=O)c1ccncc1)c1ccccc1	2	0	8	-2
Nc1cccc(-c2nc(NCCc3ccc(O)cc3)c3ncn(C4CCCCC4)c3n2)c1	1	0	9	4
Cc1nn(-c2ccccc2)c2[nH]cc(C(=O)Nc3cccc4ccccc34)c(=O)c12	-1	0	-9	-11
CC(=O)NC(c1ccc2ccccc2c1)c1ccc2cccnc2c1O (stereo unspecified)	0	-2	36	80*
Cc1cc(NC(=S)N(Cc2ccccc2)Cc2cccs2)ccc1Cl	0	0	9	44*
O=C(NCCN=Cc1cccnc1)c1ccccc1	-1	0	5	7
Cc1cccn2c(NC(=O)c3ccccc3)c(-c3ccccc3)nc12	-1	0	2	-6
O=C(Nc1nnc(SCc2cccc(C(F)(F)F)c2)s1)C1CC1	2	0	9	1
O=C(CN1CCN(C2CCCCC2)CC1)Nc1ccc(Br)cc1	0	0	5	10
COCCNc1nc(-c2ccccc2F)nc2ccccc12	0	0	9	24
C/C=C/C(=O)Oc1ccccc1/C=C1/N=C(c2ccc(Cl)cc2)OC1=O	-1	0	19	36*
C/C(=N\NC(=O)c1n[nH]c2c1CCC2)C1CC1	1	0	8	52*
Cc1ccc(S(=O)(=O)CCN2CCN(Cc3ccccc3)CC2)cc1	0	0	11	11
O=C(NC1CC1)c1ccc(-c2nc(NCc3nc4ccccc4[nH]3)c3ncn(C4CCCCC4)c3n2)cc1	-1	0	5	45*
SMILES	GPR151 activ	FBW7 act	MITF inh	TEAD-YAP inh
Cc1ccc(-n2c(SCC(=O)NCc3ccccc3)nc3n[nH]c(C)c3c2=N)cc1C	0	0	2	41*
O=C1CC(C(=O)N2CCC(Oc3ccc(C(=O)NCCc4ccccc4)cc3)CC2)CN1 (stereo unspecified)	0	0	10	80*
COc1ccc(-c2nc(CNS(=O)(=O)c3ccc(OC)c(OC)c3)cs2)cc1	0	0	-2	-3
COc1cc(NC(=O)c2ccc3nc(Nc4ccccn4)sc3c2)cc(OC)c1OC	-3	0	-3	32*
O=C(NNc1ccc(C(F)(F)F)cc1[N+](=O)[O-])c1ccccc1	-1	0	16	9
COc1cc2ccccc2cc1C(=O)Nc1ccccc1-c1nc2ccccc2[nH]1	1	2.6*	-2	7
Cn1cccc1C(=O)NC(=O)COC(=O)c1cc(-c2ccco2)nc2ccccc12	3	0	77*	-4
N/C(=N\OC(=O)c1cc(Cl)ccc1Cl)c1ccccn1	-7	1	18	44*
CN1C(=O)C(=Cc2ccc(OCc3cccc(C(=O)O)c3)cc2)C(=O)N(C)C1=O	-9	0	0	43*
CC(=O)NC(c1ccc(Br)cc1)c1ccc2cccnc2c1O (stereo unspecified)	-1	0	-33	83*
